# PubChem BioAssay (NCATS)
# A number with no mark means an inactive call. Results filed as inconclusive are left out. Entries that show only a call come without a potency. The source made the active and inactive calls. Calls follow the shape of the dose curve; as a rule, active = well fitted curve in the direction sought with a large enough effect; inconclusive = small, poorly fitted or top-dose-only effect, or another doubt; inactive = no such curve, though single readings can be large; an effect the other way counts as inactive or inconclusive.
# Columns and labels:
# [1] = target: Glutathione peroxidase 1 (Homo sapiens) (UniProt P07203); test: Primary qHTS Assay for Inhibitors of Recombinant Selenoprotein Glutathione Peroxidase 1 (GPX1) (AID 1845191); also: nearly all actives have a fitted effect of over 65% in size; also: potency is read from the fitted curve at half-maximal effect
# Glutathione peroxidase 1 (Homo sapiens), sequence (P07203 whole entry, looked up): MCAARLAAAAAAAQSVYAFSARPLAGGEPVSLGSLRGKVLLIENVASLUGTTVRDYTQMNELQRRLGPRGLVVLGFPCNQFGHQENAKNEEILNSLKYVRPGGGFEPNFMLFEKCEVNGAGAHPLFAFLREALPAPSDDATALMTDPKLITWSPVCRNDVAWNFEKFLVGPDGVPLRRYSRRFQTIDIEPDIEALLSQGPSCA
# Procedure, shortened: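 Recombinant GPX1 (10 nM final) was preincubated with compound for 30 min at room temperature, then reacted with 1 mM GSH, 0.5 mM CHP, 0.5 mM NADPH and 100 nM glutathione reductase; NADPH fluorescence (340/450 nm) was read at 0 and 15 min.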
# [2] = target: Metallo-beta-lactamase type 2 (Klebsiella pneumoniae) (UniProt C7C422); test: qHTS to identify inhibitors of the New Delhi Metallo-beta-lactamase (NDM): assay validation screen against the NCATS LOPAC Collection (AID 1794843);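 also: nitrocefin turnover by NDM-1 measured as 485 nm absorbance at plateau; series mostly up to about 38 µM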
# Metallo-beta-lactamase type 2 (Klebsiella pneumoniae), sequence (C7C422 whole entry, looked up): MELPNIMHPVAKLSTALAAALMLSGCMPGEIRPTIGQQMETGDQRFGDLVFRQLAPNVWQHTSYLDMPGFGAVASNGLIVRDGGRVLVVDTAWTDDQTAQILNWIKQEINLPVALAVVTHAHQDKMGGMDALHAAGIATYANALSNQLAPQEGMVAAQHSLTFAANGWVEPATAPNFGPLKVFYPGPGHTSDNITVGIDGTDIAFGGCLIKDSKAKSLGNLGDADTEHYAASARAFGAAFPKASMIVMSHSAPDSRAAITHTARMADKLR
# Procedure, shortened: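 Enzyme 2 nM final, 50 mM HEPES pH 7.0, 1 uM ZnSO4, 0.01% Tween20; cpds in DMSO, preincub w/ enzyme; + nitrocefin (50 uM stock); A485 at plateau; no-enzyme column as blank.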
# [3] = target: Phospholipid hydroperoxide glutathione peroxidase GPX4 (Homo sapiens) (UniProt P36969); test: Primary qHTS Assay for Inhibitors of Recombinant Selenoprotein Glutathione Peroxidase 4 (GPX4) (AID 1845192); also: nearly all actives have a fitted effect of over 65% in size; as to activity change, negative = inhibition: series mostly up to about 50 µM
# Phospholipid hydroperoxide glutathione peroxidase GPX4 (Homo sapiens), sequence (P36969 whole entry, looked up): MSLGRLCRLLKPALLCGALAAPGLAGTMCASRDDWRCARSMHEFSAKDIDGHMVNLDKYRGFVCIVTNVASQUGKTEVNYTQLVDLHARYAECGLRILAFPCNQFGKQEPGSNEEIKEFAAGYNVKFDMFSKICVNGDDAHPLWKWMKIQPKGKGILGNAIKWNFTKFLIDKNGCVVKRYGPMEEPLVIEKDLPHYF
# Procedure, shortened: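 GR-coupled readout: 100 nM GR, 1 mM GSH, 0.5 mM NADPH; NADPH fluorescence (ex 340/em 450 nm) read at t=0 and after 15 min RT. GPX4 200 nM, preincubated 30 min with compound; substrate 0.5 mM CHP.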
# [4] = Primary fluorescence-based thiol-reactive (MSTI) qHTS assay for identification of artifact compounds. (AID 1845221); also: nearly all actives have a fitted effect of over 65% in size; also: potency is read from the fitted curve at half-maximal effect
# Procedure, shortened: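 qHTS titration of compound; 4 uM MSTI, PBS pH 7.4, 2% DMSO; 1 h RT, dark; fluorescence 525/598 nm; normalized to Acetyl-MSTI and MSTI; 4-parameter Hill fit.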
# [5] = tested on: Nanoluciferase (engineered Oplophorus gracilirostris luciferase); test: Primary Nanoluciferase (NLuc) qHTS assay for identification of artifact compounds. (AID 1845222); also: potency is read from the fitted curve at half-maximal effect;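 as to activity, negative = inhibition: NLuc secreted into diluted conditioned medium of S16 cells; series mostly up to about 54 µM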
# Procedure, shortened: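 Concentration-response data were obtained by luminescence after 5 min with Nano-Glo substrate at 1:100. The enzyme was diluted S16 NLuc-expressing cell medium, preincubated with compound for 15 min at RT. Curves were fitted with a 4-parameter Hill model.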
# [6] = Primary redox qHTS assay for identification of artifact compounds. (AID 1845223)
# Procedure, shortened: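 Amplex Red (25 uM) and HRP (250 mU/mL) in HBSS, with compounds for 15 min, then 250 uM DTT for 30 min, room temperature, dark. Fluorescence 525/598 nm read; normalized to DMSO and 10 uM DA3003; Hill fit.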
# [7] = target: Luciferin 4-monooxygenase (Photinus pyralis) (UniProt P08659); test: Primary firefly luciferase (FLuc) qHTS assay for identification of artifact compounds. (AID 1845220); also: nearly all actives have a fitted effect of over 60% in size; as to activity change, negative = inhibition: series mostly up to about 54 µM
# Procedure, shortened: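 Reaction readout was CCD-imaged luminescence, taken 5 min after adding 10 nM purified firefly enzyme to compound-treated wells holding 10 uM luciferin and ATP in pH 7.6 buffer.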
# [8] = HepG2 viability counterscreen (readout 2: ATP content) against the NCATS DSHEA and TCM libraries (AID 1794840);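 also: HepG2 cells exposed to substances for about 24 h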
# Procedure, shortened: (§1)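 Cytotoxicity was assessed in HepG2 cells plated at 1,000 cells/well and exposed for about 24 hours to a concentration series. Protease activity and ATP content were measured sequentially in each well.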
# [9] = HepG2 viability counterscreen (readout 1: protease activity) against the NCATS DSHEA and TCM libraries (AID 1794841);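 also: cells exposed to compounds for about 24 h before the protease read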
# Procedure, shortened: as §1
# [10] = target: Cytochrome P450 3A4 (Homo sapiens) (UniProt P08684); test: qHTS for inhibitors of CYP3A4 against the NCATS DSHEA and TCM libraries (AID 1919971);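 also: inhibition lowers luminescence from luciferin made by CYP3A4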
# Cytochrome P450 3A4 (Homo sapiens), sequence (P08684 whole entry, looked up): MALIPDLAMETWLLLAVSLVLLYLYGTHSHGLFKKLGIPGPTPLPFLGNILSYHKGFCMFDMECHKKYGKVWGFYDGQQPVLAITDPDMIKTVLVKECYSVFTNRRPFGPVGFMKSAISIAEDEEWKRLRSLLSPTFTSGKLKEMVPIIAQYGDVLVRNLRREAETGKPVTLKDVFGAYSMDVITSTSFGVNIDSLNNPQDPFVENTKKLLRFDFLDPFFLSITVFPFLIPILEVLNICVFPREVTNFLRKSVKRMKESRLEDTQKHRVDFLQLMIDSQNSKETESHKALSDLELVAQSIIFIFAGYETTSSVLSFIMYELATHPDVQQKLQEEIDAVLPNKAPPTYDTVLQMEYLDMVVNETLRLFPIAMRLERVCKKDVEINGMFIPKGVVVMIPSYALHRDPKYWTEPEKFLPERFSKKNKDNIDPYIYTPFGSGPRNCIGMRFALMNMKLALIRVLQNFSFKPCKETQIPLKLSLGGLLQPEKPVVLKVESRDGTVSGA
# Procedure, shortened: (§2)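 Luminescent P450-Glo format: compounds preincubated 15 min with enzyme and luciferin substrate, reaction run 30-45 min after NADPH regeneration solution. Intraplate controls: ketoconazole for CYP3A4 and CYP2C19, sulfaphenazole for CYP2C9.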
# [11] = target: Cytochrome P450 2D6 (Homo sapiens) (UniProt P10635); test: qHTS for inhibitors of CYP2D6 against the NCATS DSHEA and TCM libraries (AID 1919972)
# Cytochrome P450 2D6 (Homo sapiens), sequence (P10635 whole entry, looked up): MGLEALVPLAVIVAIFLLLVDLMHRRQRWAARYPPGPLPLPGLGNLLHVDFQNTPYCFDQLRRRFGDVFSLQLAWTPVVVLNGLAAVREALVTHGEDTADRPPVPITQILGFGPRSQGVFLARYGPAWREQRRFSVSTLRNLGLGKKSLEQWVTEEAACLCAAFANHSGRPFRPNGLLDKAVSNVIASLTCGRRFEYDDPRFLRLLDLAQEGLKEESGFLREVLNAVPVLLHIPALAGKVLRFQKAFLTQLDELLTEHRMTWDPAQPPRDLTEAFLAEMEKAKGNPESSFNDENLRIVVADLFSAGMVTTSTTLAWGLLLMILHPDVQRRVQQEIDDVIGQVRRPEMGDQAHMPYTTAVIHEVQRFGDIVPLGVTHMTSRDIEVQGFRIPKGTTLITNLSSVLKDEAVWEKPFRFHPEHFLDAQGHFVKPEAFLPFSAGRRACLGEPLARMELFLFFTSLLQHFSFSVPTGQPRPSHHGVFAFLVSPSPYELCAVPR
# Procedure, shortened: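 Luminescent P450-Glo read-out of CYP2D6 turnover of a luciferin substrate after NADPH-driven reaction of 30-45 min at room temperature. Compounds were first preincubated 15 min with enzyme at titrated concentrations; quinidine was the intraplate control.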
# [12] = target: Cytochrome P450 2C9 (Homo sapiens) (UniProt P11712); test: qHTS for inhibitors of CYP2C9 against the NCATS DSHEA and TCM libraries (AID 1919973);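 also: luminogenic pro-luciferin CYP2C9 substrate turned into luciferin with NADPH regeneration; series mostly up to about 34 µM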
# Cytochrome P450 2C9 (Homo sapiens), sequence (P11712 whole entry, looked up): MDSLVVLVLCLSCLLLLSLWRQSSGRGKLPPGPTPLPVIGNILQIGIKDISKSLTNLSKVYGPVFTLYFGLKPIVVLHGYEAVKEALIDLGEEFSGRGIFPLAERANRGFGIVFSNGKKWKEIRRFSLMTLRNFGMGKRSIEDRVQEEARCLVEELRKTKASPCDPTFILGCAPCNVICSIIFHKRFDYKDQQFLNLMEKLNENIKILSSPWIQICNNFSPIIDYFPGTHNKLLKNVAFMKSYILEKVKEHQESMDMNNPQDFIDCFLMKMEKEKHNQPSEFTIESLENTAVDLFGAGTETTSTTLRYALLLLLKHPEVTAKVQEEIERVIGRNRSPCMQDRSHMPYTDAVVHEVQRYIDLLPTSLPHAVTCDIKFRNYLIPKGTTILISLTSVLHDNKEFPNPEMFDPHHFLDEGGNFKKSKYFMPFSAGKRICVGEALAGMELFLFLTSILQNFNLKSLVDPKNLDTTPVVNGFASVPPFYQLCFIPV
# Procedure, shortened: as §2
# [13] = target: Cytochrome P450 2C19 (Homo sapiens) (UniProt P33261); test: qHTS for inhibitors of CYP2C19 against the NCATS DSHEA and TCM libraries (AID 1919974);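 also: luminescence from luciferin released by CYP2C19 oxidation of a pro-luciferin substrate; potency is read from the fitted curve at half-maximal effect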
# Cytochrome P450 2C19 (Homo sapiens), sequence (P33261 whole entry, looked up): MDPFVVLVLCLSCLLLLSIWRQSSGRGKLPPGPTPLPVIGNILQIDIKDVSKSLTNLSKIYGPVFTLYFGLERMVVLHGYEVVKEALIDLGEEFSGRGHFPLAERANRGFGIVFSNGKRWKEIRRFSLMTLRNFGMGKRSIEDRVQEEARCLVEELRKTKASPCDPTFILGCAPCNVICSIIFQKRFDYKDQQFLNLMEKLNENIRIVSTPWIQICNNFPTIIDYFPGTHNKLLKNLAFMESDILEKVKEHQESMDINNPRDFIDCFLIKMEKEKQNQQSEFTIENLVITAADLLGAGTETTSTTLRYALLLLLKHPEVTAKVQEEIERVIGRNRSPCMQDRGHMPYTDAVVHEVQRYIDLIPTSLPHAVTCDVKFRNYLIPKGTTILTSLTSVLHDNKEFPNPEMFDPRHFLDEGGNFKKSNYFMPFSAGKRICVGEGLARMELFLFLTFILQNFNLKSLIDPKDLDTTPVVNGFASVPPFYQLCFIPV
# Procedure, shortened: as §2
# [14] = KB-3-1 P-gp reporter qHTS against the NCATS DSHEA and TCM libraries (AID 1919975)
# Procedure, shortened: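 72 h exposure of KB-3-1 cells (DMEM, 10% FBS) to DSHEA/TCM samples, concentration-response; cell viability measured as CellTiter-Glo luminescence after 30 min at room temperature.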
# [15] = target: Cytochrome P450 1A2 (Homo sapiens) (UniProt P05177); test: qHTS for inhibitors of CYPIA2 against the NCATS DSHEA and TCM libraries (AID 1919976); also: potency is read from the fitted curve at half-maximal effect
# Cytochrome P450 1A2 (Homo sapiens), sequence (P05177 whole entry, looked up): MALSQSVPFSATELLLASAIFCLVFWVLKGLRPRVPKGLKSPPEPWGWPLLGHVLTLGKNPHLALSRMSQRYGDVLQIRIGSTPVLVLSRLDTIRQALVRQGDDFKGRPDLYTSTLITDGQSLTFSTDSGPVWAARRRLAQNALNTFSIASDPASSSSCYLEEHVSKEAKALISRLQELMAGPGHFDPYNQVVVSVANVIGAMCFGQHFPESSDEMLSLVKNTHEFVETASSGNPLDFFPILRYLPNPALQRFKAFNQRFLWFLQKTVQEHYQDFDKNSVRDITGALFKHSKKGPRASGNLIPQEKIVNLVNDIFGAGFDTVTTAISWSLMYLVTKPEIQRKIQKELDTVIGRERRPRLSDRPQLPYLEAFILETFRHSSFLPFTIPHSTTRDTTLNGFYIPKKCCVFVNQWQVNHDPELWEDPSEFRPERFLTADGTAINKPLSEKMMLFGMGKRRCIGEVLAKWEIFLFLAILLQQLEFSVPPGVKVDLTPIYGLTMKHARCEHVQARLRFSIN
# Procedure, shortened: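 Human CYP1A2 with pro-luciferin substrate (typically 100 mM KPO4), 15 min preincubation with compound, then 1x NADPH regeneration for 30-45 min at room temperature in the dark. Luciferin quantified by luciferase luminescence; furafylline intraplate control.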
# [16] = qHTS Counterscreen for compound interference against the NCATS DSHEA and TCM libraries (AID 1919978); details: firefly luciferase detection reagent interference, luminescence
# Procedure, shortened: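 Read-out is luminescence after 30 min at RT with luciferin detection reagent. Before that, compounds (19.5 nM to 39.8 uM final) sat 15 min at RT with 1 uM D-luciferin or 100 mM potassium phosphate buffer. PTC124 served as intraplate control.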
# [17] = Dual reporter qHTS for agonist of Pregnane X Receptor (hPXR) against the NCATS DSHEA and TCM libraries: Fluorescence readout (AID 1920058)
# Procedure, shortened: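 hPXR-Luc HepG2 cells, 2000/well in charcoal-stripped serum, attached 5 h, dosed for ~24 h at 37 °C. Fluorescence read is CellTiter-Fluor viability (Ex/Em 405/540 nm); rifampicin positive, tetraoctyl ammonium bromide (92 µM) cytotoxicity controls.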
# [18] = target: Nuclear receptor subfamily 1 group I member 2 (Homo sapiens) (UniProt O75469); test: Dual reporter qHTS for agonist of Pregnane X Receptor (hPXR) against the NCATS DSHEA and TCM libraries: Luminescence readout (AID 1920059)
# Nuclear receptor subfamily 1 group I member 2 (Homo sapiens), sequence (O75469 whole entry, looked up): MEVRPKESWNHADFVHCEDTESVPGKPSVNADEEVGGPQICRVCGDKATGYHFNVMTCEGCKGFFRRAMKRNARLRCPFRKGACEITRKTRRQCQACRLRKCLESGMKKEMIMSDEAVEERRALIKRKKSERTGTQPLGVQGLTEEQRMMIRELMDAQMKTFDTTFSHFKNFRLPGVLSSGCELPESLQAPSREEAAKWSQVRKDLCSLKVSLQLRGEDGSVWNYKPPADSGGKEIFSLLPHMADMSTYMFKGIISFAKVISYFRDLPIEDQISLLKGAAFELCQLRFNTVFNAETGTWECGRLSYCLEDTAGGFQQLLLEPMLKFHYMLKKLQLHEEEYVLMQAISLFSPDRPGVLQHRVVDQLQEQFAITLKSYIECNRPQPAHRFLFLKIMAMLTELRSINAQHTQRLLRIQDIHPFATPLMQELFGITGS
# Procedure, shortened: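 hPXR-LucHepG2 cells in phenol red-free DMEM with 5% charcoal-stripped FBS, 2000 cells/well, attached 5 h, then exposed 24 h at 37C to compounds; rifampicin as positive agonist control (2.8 nM–92 uM). Luciferase luminescence read.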
# [19] = target: Nuclear receptor subfamily 1 group I member 2 (Homo sapiens) (UniProt O75469); test: Dual reporter qHTS for antagonist of Pregnane X Receptor (hPXR) against the NCATS DSHEA and TCM libraries: Luminescence Readout (AID 1920060);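 also: HepG2 cells carrying hPXR luciferase reporter stimulated with rifampicin at 2 µM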
# Procedure, shortened: (§3)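 HepG2 hPXR-Luc, 2000 cells/well, charcoal-stripped FBS medium; 5 h attach; RIF 2 uM final; 24 h 37C/5% CO2; CellTiter-Fluor 1 h, fluor 405/540; ONE-Glo 30 min RT, lum.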
# [20] = Dual reporter qHTS for antagonist of Pregnane X Receptor (hPXR) against the NCATS DSHEA and TCM libraries: Fluorescence Readout (AID 1920061)
# Procedure, shortened: as §3
compound,measurement,setting,value
Fc1ccc(C(c2ccc(F)cc2)N2CCNCC2)cc1,Potency,[1],inactive
Cc1nn(-c2ccccc2)c(C)c1/C=N/N1CCN(Cc2ccccc2)CC1,outcome,[2],inactive
same,Potency,[1],inactive
same,Potency,[3],inactive
same,Potency,[4],inactive
same,Potency,[5],inactive
same,outcome,[6],inactive
Nc1c2ccccc2nc2ccccc12,Potency,[1],22.7 µM (active)
O=C(Nc1ccc(Cl)cc1)Nc1ccc(Cl)c(C(F)(F)F)c1,Potency,[1],inactive
Clc1ccc2c(c1)N=C(N1CCNCC1)c1ccccc1N2,outcome,[2],inactive
same,Potency,[1],inactive
same,Potency,[3],inactive
same,Potency,[5],inactive
same,outcome,[6],inactive
O=C(OCC1(COC(=O)c2cccnc2)CCCC(COC(=O)c2cccnc2)(COC(=O)c2cccnc2)C1O)c1cccnc1,Potency,[1],inactive
CC(C)N(CCC(=O)c1ccc2ccccc2c1)Cc1ccccc1,outcome,[2],inactive
same,Potency,[1],inactive
same,Potency,[3],inactive
same,Potency,[7],inactive
same,Potency,[4],inactive
same,Potency,[5],1.2 µM (active)
same,outcome,[6],inactive
CC(C)=CCNc1ncnc2c1ncn2[C@@H]1O[C@H](CO)[C@@H](O)[C@H]1O,Potency,[1],inactive
Oc1ccc(CCNCCCCCCNCCc2ccccc2)cc1O,Potency,[1],inactive
CN1CCC(Nc2ncc3ncnc(Nc4ccc(F)c(Cl)c4)c3n2)CC1,Potency,[1],inactive
COc1ccccc1N1CCN(CCN2C(=O)CC3(CCCC3)CC2=O)CC1,outcome,[2],inactive
same,Potency,[1],inactive
same,Potency,[3],inactive
same,Potency,[4],inactive
same,Potency,[5],inactive
same,outcome,[6],inactive
NC(N)=NCCCCN=C(N)N,outcome,[2],inactive
same,Potency,[1],inactive
same,Potency,[3],inactive
COc1cccc2c1[C@@H]1CN(CCCCn3c(=O)[nH]c4c(sc5ncc(-c6ccccc6)nc54)c3=O)C[C@@H]1CO2,outcome,[2],inactive
same,Potency,[1],inactive
same,Potency,[3],inactive
CCN(CC)CCNC(=O)c1ccc(NS(C)(=O)=O)cc1,outcome,[2],inactive
same,Potency,[1],inactive
same,Potency,[3],inactive
Cc1cc2nc3ccc(=[N+](C)C)cc-3sc2cc1N,Potency,[1],28.6 µM (active)
CCn1ccc(NS(=O)(=O)c2ccc(N)cc2)nc1=O,Potency,[1],inactive
same,Potency,[3],inactive
Cn1cnc2c(NCc3ccccc3)nc(NCCO)nc21,outcome,[2],inactive
same,Potency,[1],inactive
same,Potency,[3],inactive
CN(C)c1cc2c(Nc3ccc4c(cnn4Cc4ccccc4)c3)ncnc2cn1,outcome,[2],inactive
same,Potency,[1],inactive
same,Potency,[3],inactive
same,Potency,[5],inactive
C[C@@H](O[C@H]1OCCN(Cc2n[nH]c(=O)[nH]2)[C@H]1c1ccc(F)cc1)c1cc(C(F)(F)F)cc(C(F)(F)F)c1,Potency,[1],inactive
N[C@@H](Cn1ccc(=O)c(O)c1)C(=O)O,outcome,[2],inactive
same,Potency,[1],inactive
same,Potency,[3],inactive
same,"activity change, negative = inhibition",[7],-9.21% [at 6.45 µM]
same,"activity, negative = inhibition",[5],-6.53% [at 6.45 µM]
same,redox activity (% of DA3003),[6],-4.94% [at 6.41 µM]
O=C(O)CCCC[C@@H]1SC[C@@H]2NC(=O)N[C@@H]21,outcome,[8],inactive
same,outcome,[9],inactive
same,Potency,[1],inactive
same,Potency,[3],inactive
same,outcome,[10],inactive
same,outcome,[11],inactive
same,outcome,[12],inactive
same,Potency,[13],3.55 µM (active)
same,outcome,[14],inactive
same,Potency,[15],3.98 µM (active)
same,max response,[16],3.76%
same,outcome,[17],inactive
same,outcome,[18],inactive
same,outcome,[19],inactive
same,outcome,[20],inactive
COC(=O)C1=CO[C@@H](O)[C@@H]2C(CO)=CC[C@H]12,outcome,[2],inactive
same,Potency,[1],inactive
same,Potency,[3],inactive
same,Potency,[4],13.4 µM (active)
same,Potency,[5],inactive
same,outcome,[6],inactive
O=[N+]([O-])c1ccc(-c2nc(-c3ccc(F)cc3)c(-c3ccncc3)[nH]2)cc1,outcome,[2],inactive
same,Potency,[1],inactive
same,Potency,[3],inactive
same,Potency,[5],inactive
same,outcome,[6],inactive
CC(C)C(=O)OCc1cccc(OC(=O)[C@@H]2N3C(=O)[C@@H](NC(=O)Cc4ccccc4)[C@H]3SC2(C)C)c1,Potency,[1],inactive
CCC(=O)Oc1ccc2c(c1)CC[C@@H]1[C@@H]2CC[C@@]2(C)[C@H]1C[C@@H](OC(=O)CC)[C@@H]2OC(=O)CC,Potency,[1],inactive
same,Potency,[3],inactive
C[C@@H]1CCC[C@H](C)N1CCCC(O)(c1ccccc1)c1ccccn1 (stereo partly drawn),Potency,[1],inactive
same,Potency,[3],inactive
O=[N+]([O-])c1cncn1CCN1CCOCC1,Potency,[1],inactive
same,Potency,[3],inactive
CCN(CC)CC(=O)Nc1c(C)cccc1C(=O)OC,Potency,[1],inactive
same,Potency,[3],inactive
CCOC(=O)NNc1ccc(N(CC)CC(C)O)nn1 (stereo not drawn),Potency,[1],inactive
same,Potency,[3],inactive
CCCC(=O)OCOC(=O)C1=C(C)NC(C)=C(C(=O)OC)C1c1cccc(Cl)c1Cl (stereo not drawn),Potency,[1],inactive
same,Potency,[3],inactive
O=C(Oc1ccccc1)c1ccccc1O,Potency,[1],inactive
same,Potency,[3],inactive
